From PubChem BioAssay (NCI)
“And” between values parts separate entries of the source, which are not always exact repeats. Equal values may be shown once. About 79,000 compounds went through this panel and 15% of them were active in at least one assay; those are over-represented in the sample as a whole. The source holds several records for some structures; these can differ, active in one and inactive in another. The source made the active and inactive calls. Rule as the data show it: active = growth inhibition above about 70%; inactive = the rest.

Test: NCI Yeast Anticancer Drug Screen. Data for the rad50 strain (AID 155);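 also: 0% = growth of vehicle-only cultures of the same strain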
Conditions: S. cerevisiae rad50 strain growth inhibition, stronger effect = higher value
Protocol: Growth inhibition of yeast strains with defined genetic alterations is measured as a screen for potential anti-cancer activity. Selected strains with alterations in DNA damage repair or cell cycle control were exposed to compounds and growth inhibition was measured relative to vehicle treated controls. The strain used in this assay is rad50

[1] = at 5.0 µM (retest, dose inferred, filed as 0.5)
[2] = at 50.0 µM (retest, dose inferred, filed as 5.0)

Compound | growth inhibition (at 1.2 µM) | growth inhibition (at 3.7 µM) | growth inhibition [1] | growth inhibition (at 11.0 µM) | growth inhibition (at 33.0 µM) | growth inhibition [2] | growth inhibition (at 50.0 µM) | growth inhibition (at 100.0 µM)
COc1ccc2[nH]cc([C@@H]3C4CCC(C4)[C@H]3NCc3cccc(CN[C@H]4C5CCC(C5)[C@@H]4c4c[nH]c5ccc(OC)cc45)c3)c2c1 | -36% (inactive) | -16% (inactive) | -15% (inactive) | -27% (inactive) | 51% (inactive) | 99% (active) | 98.3% (active) and 55.8% (inactive) | 97% (active)
Cc1nc2ccccc2nc1NNc1ccccc1 | -6% (inactive) | -12% (inactive) | 17% (inactive) | 9% (inactive) | 46% (inactive) | 34% (inactive) | 81.3% (active) | 60% (inactive)
Cc1cc(S(=O)(=O)Nc2nnc3cnc4ccccc4n23)c(S)cc1Cl | 0% (inactive) | 0% (inactive) | -3% (inactive) | 2% (inactive) | 12% (inactive) | 60% (inactive) | -14.9% (inactive) | 37% (inactive)
O=c1ccc2ccccc2c2ccccc12 | -13% (inactive) | 7% (inactive) | -2% (inactive) | 66% (inactive) | 97% (active) | 98% (active) | 90.9% (active) | 97% (active)
Cc1cccc[n+]1C1CCc2c(ccc3ccccc23)C1=O (stereo not given) | 5% (inactive) | 2% (inactive) | -1% (inactive) | 0% (inactive) | 16% (inactive) | 40% (inactive) | 74.9% (active) | 68% (inactive)
